According to ChEMBL document CHEMBL1157539, “Thousands of chemical starting points for antimalarial lead identification” (Nature, 2010):

What was measured:
Assay type in all cases: functional
Plasmodium falciparum [1] = assay: GSK_TCMDC: Inhibition of Plasmodium falciparum 3D7 in whole red blood cells, using parasite LDH activity as an index of growth. Test compounds present at 2uM
Plasmodium falciparum [2] = assay: GSK_TCMDC: Inhibition of Plasmodium falciparum Dd2 in whole red blood cells, using parasite LDH activity as an index of growth. Test compounds present at 2uM
HepG2 = assay: GSK_TCMDC: Percent inhibition of human HepG2 cell line. Test compounds present at 10uM.

SMILES	Inhibition (Plasmodium falciparum [1]) [%]	Inhibition (Plasmodium falciparum [2]) [%]	Inhibition (HepG2) [%]
Cc1nc(N)nc(N)c1OCCCCOc1ccccc1.Cl.O	94	4	62
COc1cc(F)c2ncc(Cl)c(CCN3CCC(NCc4ccc5c(n4)NC(=O)CS5)CC3)c2c1.Cl	99	41	18
CC(C)COc1ccc(Cl)cc1Cc1ccc(-c2nc3cc(N4CCN(C)CC4)ccc3[nH]2)o1.Cl	100	41	6
CCCCCCCN(Cc1ccc(OC(C)(C)C(=O)OCC)cc1)C(=O)Nc1ccccc1OCC	93	94	0
c1ccc(Oc2ccc(Nc3ccnc4cc(-c5ccc(CN6CCCCC6)o5)ccc34)cc2)nc1	100	100	18
CN1CCN(c2ccnc3ccc(NC(=O)Nc4ccc(Cl)cc4)cc23)CC1	100	99	11
CCOc1ccc2[nH]c(C)cc(=NN=Cc3ccncc3)c2c1	99	78	8
Oc1ccc(Br)cc1-c1nc2ccc(Cl)cc2nc1-c1cc(Br)ccc1O	100	64	0
Cc1ccc(CN2CCCN(Cc3cccc(NC(=O)c4ccc(-c5ccccc5)cc4)c3)CC2)cc1C.O=C(O)C(F)(F)F	84	19	43
CC(=O)Nc1ccc(CN(C)C2CCN(c3cc(NC(=O)c4cccc(C)c4)ccn3)CC2)cc1.O=C(O)C(F)(F)F	94	13	0
Nc1nccc2ccc(-c3cccc4ncccc34)cc12.O=C(O)C(F)(F)F	98	94	40
CCCCN(CCCC)CC(O)c1cc(-c2ccc(Cl)cc2)nc2c(Cl)cc(Cl)cc12.Cl (stereo not drawn)	97	97	0
CC(C)CN1CCN(CCNc2c3ccccc3nc3ccccc23)CC1	97	79	26
CC(=O)c1sc(NC(=O)Nc2ccc(C)cc2C)nc1C	96	68	5
CC1CCCN(S(=O)(=O)c2ccc(NC(=O)c3cc(-c4ccccc4O)n[nH]3)cc2)C1 (stereo not drawn)	93	49	12
Cn1nccc1C(=O)NCCNCc1ccc(-c2ccc(-c3nc4cc(C(F)(F)F)ccc4[nH]3)cc2)cc1.O=C(O)C(F)(F)F	100	99	35
Cc1cc(=O)[nH]c(-n2nc(C)cc2NC(=O)CC(c2ccccc2)c2ccccc2)n1	90	62	42
CCOc1cc(C(=O)Nc2cccnc2)cc(Br)c1OCCC(C)C	88	51	4
O=C(NCCc1cccc(Cl)c1Cl)c1ccc(N2CCN(c3ccncc3)CC2)nc1.O=C(O)C(F)(F)F	100	79	38
CCc1cc2c(=O)c(-c3nc(C)cs3)c([C@H](N)Cc3ccc(O)cc3)oc2cc1O.O=C(O)C(F)(F)F	100	19	11
CCOC(=O)c1ccc(NC(=O)Nc2cccc(-c3cccc(-c4nc5cc(F)ccc5[nH]4)c3)c2)cc1	100	100	85

SMILES	Inhibition (Plasmodium falciparum [1]) [%]	Inhibition (Plasmodium falciparum [2]) [%]	Inhibition (HepG2) [%]
Cc1cc(N[C@@H](Cc2ccccc2)C(=O)NCCOc2ccccc2)nc(NCCc2ccccn2)n1.O=C(O)C(F)(F)F	92	42	12
COc1ccc2nccc([C@@H](O)CN3C4CCC3CC(NCc3ccc5c(n3)NC(=O)CS5)C4)c2n1.Cl (stereo partly drawn)	99	11	0
Cc1cc(N2CCCC2)nc(NC(=N)Nc2cccc(C(F)(F)F)c2)n1	100	100	33
CC(C)(CNC(=O)[C@H]1CCCCN1)c1nc(-c2ccc(Cl)c(O)c2)c(-c2ccncc2)[nH]1.Cl	98	98	6
O=C(Nc1cccc(-c2ccc(CN3CCC(O)CC3)cc2)c1)c1ccc(Cl)cc1.O=C(O)C(F)(F)F	95	8	46
O=C(Nc1ccccc1)Nc1cccc(-c2nn3c(OCC4CCCCN4)cccc3c2-c2ccncc2)c1 (stereo not drawn)	97	82	9
O=C(Nc1ccccc1)N1CCC(CN2CCOC(c3ccccc3)(c3ccccc3)C2)CC1	96	98	10
COC(=O)c1cccc(NC(=O)NC2CCN(c3ccnc(Nc4ccc(OC)cc4)n3)C2)c1 (stereo not drawn)	99	65	1
c1ccc(Oc2ccc(Nc3ccnc4ccc(-c5ccccn5)cc34)cc2)cc1	80	10	4
Cc1noc(C)c1CN1CCCN(c2ccc3c(c2)CCN(Cc2ccc(-c4ncc[nH]4)cc2)CC3)CC1	98	39	1
O=C(C=Cc1ccc(Cl)c(Cl)c1)NCCCCCN1CCC(CCNC(=O)c2cccc3ccccc23)CC1	85	0	17
CCN(CC)CCN(Cc1ccc(-c2ccc(C(F)(F)F)cc2)cc1)C(=O)Cn1c(CCc2ccc(F)c(F)c2F)nc(=O)c2ccc(F)cc21.O=C(O)C(O)C(O)C(=O)O	98	46	19
Cc1ccccc1Oc1nc2ccccc2nc1SCC(=O)NC(C)C	97	55	0
COc1ccc2c(OC)c(CNCCCCCCNCc3ccc4cc(OC)ccc4c3OC)ccc2c1.CS(=O)(=O)O	98	49	100
COc1cccc(-c2c(C#N)c(N)nc3c2c(C)nn3-c2ccccc2)c1O	100	100	4
CCOC(=O)c1ccc(NC(=O)Nc2ccc(Cn3ncc(N4CCCNCC4)c(Cl)c3=O)cc2)cc1.O=C(O)C(F)(F)F	88	58	2
CC(=O)Nc1ccc(S(=O)(=O)Nc2c(C)cc(Cc3cnc(N)nc3N)cc2C)cc1	94	0	6
O=C(Nc1ccc2c(c1)OCO2)c1cc(-c2cccnc2)cnc1NCc1ccc2c(c1)OCO2	87	1	2
COc1ccc2ncc(F)c([C@H](O)CN3CCC(NCc4ccc5c(c4)NC(=O)CO5)CC3)c2c1.Cl	100	100	16
CCC1(CC)CN(c2ccccc2)c2ccc(O)cc2S(=O)(=O)C1CC(C)C (stereo not drawn)	96	89	0
Cc1cc(-c2cnc(N)c(-c3ccc(N4CCN(C)CC4)nc3)c2)cc(C)c1O	91	33	0

SMILES	Inhibition (Plasmodium falciparum [1]) [%]	Inhibition (Plasmodium falciparum [2]) [%]	Inhibition (HepG2) [%]
CCOC(=O)c1ccc(N2CCN(c3cc(Cl)ccc3C)CC2)c(NC(=O)Nc2ccc(Cl)c(Cl)c2)c1	99	99	10
Cc1cccc2nc(-c3ccc(-c4cccc(CN5CCCC5CN)c4)s3)[nH]c12.O=C(O)C(F)(F)F (stereo not drawn)	91	45	20
O=C(/C=C/c1ccc(Cl)c(Cl)c1)NCCCCCN1CCCC(CCCNC(=O)Nc2ccc(C(F)(F)F)cc2)C1 (stereo not drawn)	100	48	58
CCCCCN(C(=O)Nc1cc(C(F)(F)F)cc(C(F)(F)F)c1)C(C)c1nc2ccccc2c(=O)n1CC (stereo not drawn)	100	100	0
CC(c1cccc(Nc2nccc(-c3c(-c4cccc(NC(=O)c5c(F)cccc5F)c4)nn4ncccc34)n2)c1)S(C)(=O)=O (stereo not drawn)	98	98	79
Cc1noc(C)c1-c1cccc(CNCc2cccc(-c3cccc(-c4nc5cc(C(F)(F)F)ccc5[nH]4)c3)c2)c1.O=C(O)C(F)(F)F	100	95	18
COCCN(C)c1ccc(C(=O)Nc2ccccc2)cc1NS(=O)(=O)Cc1ccccc1.O=C(O)C(F)(F)F	92	47	2
O=C(NC1CCN(c2ncc(C(F)(F)F)cc2Cl)CC1)c1cccs1	84	65	15
COc1ccc2c(O)c(C3CCC(c4ccc(Cl)cc4)CC3)c(C)nc2c1 (stereo not drawn)	97	84	2
CN1CCCC(OC(=O)c2ccccc2)C1 (stereo not drawn)	100	0	4
Br.CC(CCON1C(N)=NC(N)=NC1(C)C)c1ccc(Cl)c(Cl)c1 (stereo not drawn)	98	97	60
CS(=O)(=O)c1cccc(-c2cnc3[nH]cc(-c4cccc(CCN)c4)c3c2)c1.O=C(O)C(F)(F)F	99	74	0
Cc1ccc(Cl)cc1NC(=O)c1c(-c2ccccc2Cl)noc1C	88	37	9
O=C(Nc1cccc(OC2CCN(Cc3ccccc3)CC2)c1)c1ccc(Cl)c(Cl)c1.O=C(O)C(F)(F)F	100	45	16
CCCC(C)Nc1nc(C)cc(N[C@@H](Cc2ccccc2)C(=O)NCCc2ccccc2)n1.O=C(O)C(F)(F)F (stereo partly drawn)	97	68	11
O=C(Nc1ccc(Cl)cc1)Nc1ccc(-c2cccc(-c3nc4cc(F)ccc4[nH]3)c2)cc1	100	96	74
Brc1ccc(Nc2nc3ccccc3nc2Nc2ccc(Br)cc2)cc1	100	100	18
CN1CCc2cc(Br)c(O)cc2C1Cc1ccccc1Cl.Cl (stereo not drawn)	98	88	2
CCc1nc2c(cnn2CC)c(NC2CCOCC2)c1CNC(=O)c1ccoc1C	97	87	6
